{"source": "PubChem BioAssay (NCATS)", "note": "Records with an inconclusive call do not appear. A number with no mark means an inactive call. Active and inactive are the calls of the source. The call rests on the fitted dose curve; in most records, active means well fitted cell-killing curve with a large enough effect; inconclusive means small, poorly fitted or top-dose-only effect; inactive means flat fitted curve, though single readings scatter. On the % scale 0 is the no-effect control and ±100 the full control effect; potency means the concentration at half of the fitted maximal effect.", "data": [{"assay": "Cell Viability - LYMP2-008 (AID 980); further: nearly all actives have a fitted effect of over 60% in size;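 on activity change, negative = cytotoxicity: cells exposed to compound for 24 h at 37 °C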", "conditions": "LYMP2-008 lymphoblastoid cell viability, qHTS; series mostly up to 92.2 µM; activity change, negative = cytotoxicity: at the top concentration", "source_text": "NIH Chemical Genomics Center [NCGC]\nNIH Molecular Libraries Screening Centers Network [MLSCN]\nNational Institutes of Environmental Health Sciences [NIEHS]\nNational Toxicology Program [NTP]\nWe have developed a 1536-well cell-based assay for quantitative high throughput screening (qHTS) against a number of cell lines to determine in vitro cytotoxicity of small molecules. This particular assay uses a human lymphoblastoid cell line (LYMP2-008) purchased from Coriell Institute for Medical Research.\nNCGC Assay Protocol Summary:\nThe CellTiter-Glo luminescent cell viability assay (Promega) is a homogeneous method to measure the number of viable cells in culture. The end point readout of this assay is based on quantitation of intracellular ATP, an indicator of metabolic activity, using the luciferase reaction. Luciferase catalyzes the oxidation of beetle Luciferin to oxyluciferin and light in the presence of ATP. The luminescent signal is proportional to amount of ATP present.\nUsing the CellTiter-Glo luminescent cell viability assay, the amount of cellular ATP was measured in the lymphoblastoid cell line with complete culture medium following compound treatment for 24 hours. The assay was performed in opaque white Kalypsys 1536-well plates. In the screen, tetraoctylammonium bromide was used as positive control. Library compounds were measured for their ability to cause acute toxicity in the cell line, as reflected by a decrease in intracellular ATP levels, in a concentration-dependent manner. […] AC50 values were determined from concentration-response data modeled with the standard Hill equation.\nqHTS protocol for CellTiter Glo lymphoblastoid cellular assay\n[Step] [Parameter] [Value] [Description]\n1. Reagent; 5 uL; 2500 lymphoblastoid cells/well\n2. Time; 5 hr; 37 C incubation\n4. Controls; 23 nL; Tetraoctylammonium bromide 6.4pM to 92 uM\n5. Time; 24 hr; 37 C incubation\n6. Reagent; 5 uL; CellTiter Glo reagent\n7. Time; 30 min; Room Temperature\n8. Detection; Luminescence; Viewlux plate reader\nKeywords: cell viability, cytotoxicity, lymphoblastoid cell line, luminescence, NTPHTS, NTPHTS_NCGC, NIEHS, DSSTox, MLSMR, MLSCN, NIH Roadmap, qHTS, NCGC", "units": {"activity change, negative = cytotoxicity": "%"}, "values": [{"smiles": "CC(=O)c1ccc(Cl)c(Cl)c1Cl", "activity change, negative = cytotoxicity": -2.65}, {"smiles": "NC(=O)c1ccc([N+](=O)[O-])cc1", "activity change, negative = cytotoxicity": -12.2}, {"smiles": "CCCCC(CC)COP(=O)(OCC(CC)CCCC)OCC(CC)CCCC", "note": "(stereo not given)", "activity change, negative = cytotoxicity": 5.52}, {"smiles": "CC(=O)CC(=O)Nc1ccccc1", "activity change, negative = cytotoxicity": -20.8}, {"smiles": "Brc1ccc(-c2ccccc2)cc1", "activity change, negative = cytotoxicity": -0.551}, {"smiles": "CCCCCCc1ccc(-c2ccc(C#N)cc2)cc1", "activity change, negative = cytotoxicity": -7.2}, {"smiles": "c1ccc(SCCSc2ccccc2)cc1", "activity change, negative = cytotoxicity": -3.51}, {"smiles": "Brc1cc(Br)c(Oc2cc(Br)c(Br)cc2Br)cc1Br", "activity change, negative = cytotoxicity": -3.66}, {"smiles": "C=CC(=O)OCCCCCCOC(=O)C=C", "Potency": "50.1 µM (active)"}, {"smiles": "Nc1ccc(-c2ccc(N)c(O)c2)cc1O", "activity change, negative = cytotoxicity": -13}, {"smiles": "CC/C=C/C/C=C/C/C=C/CCCCCCCC(=O)OCC", "Potency": "50.1 µM (active)"}, {"smiles": "C/C=C/C=C/C=O", "Potency": "39.8 µM (active)"}, {"smiles": "O=C(OCc1ccccc1)c1ccccc1O", "activity change, negative = cytotoxicity": 0.749}, {"smiles": "OCC(CO)(CBr)CBr", "activity change, negative = cytotoxicity": -5.57}, {"smiles": "O=[N+]([O-])c1cc(N(CCO)CCO)ccc1NCCO", "activity change, negative = cytotoxicity": -29.8}, {"smiles": "O=[N+]([O-])c1ccc(F)cc1F", "activity change, negative = cytotoxicity": -10.5}, {"smiles": "COc1ccc(C)cc1N", "activity change, negative = cytotoxicity": -5.09}, {"smiles": "CCCCCCCCOc1ccc(C(=O)O)cc1", "activity change, negative = cytotoxicity": -10.3}, {"smiles": "Cc1cccnc1", "activity change, negative = cytotoxicity": -5.49}, {"smiles": "OC1CCCCC1", "activity change, negative = cytotoxicity": -11.4}, {"smiles": "Cc1c2ccccc2c(C)c2c1ccc1ccccc12", "activity change, negative = cytotoxicity": -14.8}, {"smiles": "C=CC1CO1", "note": "(stereo not given)", "activity change, negative = cytotoxicity": -9.01}, {"smiles": "CC(C)COC(=O)COc1cc(Cl)c(Cl)cc1Cl", "activity change, negative = cytotoxicity": -4.42}, {"smiles": "CC(=O)Nc1cccc(C)c1", "activity change, negative = cytotoxicity": -0.0236}, {"smiles": "c1ccncc1", "activity change, negative = cytotoxicity": -12.2}, {"smiles": "Nc1ccc(N)c(Cl)c1", "activity change, negative = cytotoxicity": -15.6}, {"smiles": "CC(=O)OCc1ccc2c(c1)OCO2", "activity change, negative = cytotoxicity": -5.39}, {"smiles": "c1c[nH]cn1", "activity change, negative = cytotoxicity": -1.39}, {"smiles": "O=c1[nH]ncc2ccccc12", "activity change, negative = cytotoxicity": -1.55}, {"smiles": "Nc1ccccc1O", "activity change, negative = cytotoxicity": -14.3}, {"smiles": "Cc1ccccc1OCC1CO1", "note": "(stereo not given)", "activity change, negative = cytotoxicity": -9.47}, {"smiles": "Brc1cc(Oc2cc(Br)c(Br)c(Br)c2Br)c(Br)c(Br)c1Br", "activity change, negative = cytotoxicity": -4.18}, {"smiles": "CC(=O)OC(C(=O)c1ccccc1)c1ccccc1", "note": "(stereo not given)", "activity change, negative = cytotoxicity": -10.8}, {"smiles": "CC(C)OCC1CO1", "note": "(stereo not given)", "activity change, negative = cytotoxicity": 2.73}, {"smiles": "CCCCCCN", "activity change, negative = cytotoxicity": 0.399}, {"smiles": "CC1=C(/C=C/C(C)=C/C=C/C(C)=C/C=O)C(C)(C)CCC1", "Potency": "39.8 µM (active)"}, {"smiles": "C1CCCNCC1", "activity change, negative = cytotoxicity": -17.9}, {"smiles": "Nc1ccc2c(c1)C(=O)c1ccccc1C2=O", "activity change, negative = cytotoxicity": -23.4}, {"smiles": "CCCCC(CC)COC(=O)COc1ccc(Cl)cc1Cl", "note": "(stereo not given)", "activity change, negative = cytotoxicity": -1.99}, {"smiles": "CCC(Cl)CC(Cl)C(Cl)C(Cl)C(Cl)C(C)Cl", "note": "(stereo not given)", "activity change, negative = cytotoxicity": -7.78}]}]}
